A selection: hits, their analogues and other compounds. The true share with any hit is near 3.3%.
HNF4A DNA FP: change in binding of human HNF4 alpha to DNA; P41235; HNF4a-FITC DNA binding, fluorescence polarization, 1 h; activity change, % at 10 µM; 360,000 compounds, 0.3% hits; in the data active = activity change above about 30%, passing the limit was not always enough
PHOSPHO1 block: PHOSPHO1 (human) inhibition; 290,000 compounds, 1.1% hits; recombinant PHOSPHO1, absorbance phosphatase assay; inhibition, % at 13.3 µM; AID 1565; in the data active = inhibition above about 60%
Target sequence (Q8TCT1 whole entry, looked up): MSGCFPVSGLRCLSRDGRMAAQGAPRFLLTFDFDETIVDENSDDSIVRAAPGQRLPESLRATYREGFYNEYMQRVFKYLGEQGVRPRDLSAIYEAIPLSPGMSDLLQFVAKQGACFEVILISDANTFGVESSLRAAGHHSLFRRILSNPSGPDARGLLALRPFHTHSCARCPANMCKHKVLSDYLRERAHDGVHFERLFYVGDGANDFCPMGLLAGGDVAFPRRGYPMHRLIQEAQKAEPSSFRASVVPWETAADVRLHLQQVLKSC
Rpn11 block: Rpn11 (human) deubiquitinase inhibition; inhibition, % at 20 µM; 360,000 compounds, 0.59% hits; human 26S proteasome, Ub4-pepOG fluorescence polarization; 20S core pre-blocked with epoxomicin; O00487; AID 588493;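 active = inhibition at 20 µM, scaled to each plate's controls, above about 33%, limit read from the data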
Target sequence (O00487 whole entry, looked up): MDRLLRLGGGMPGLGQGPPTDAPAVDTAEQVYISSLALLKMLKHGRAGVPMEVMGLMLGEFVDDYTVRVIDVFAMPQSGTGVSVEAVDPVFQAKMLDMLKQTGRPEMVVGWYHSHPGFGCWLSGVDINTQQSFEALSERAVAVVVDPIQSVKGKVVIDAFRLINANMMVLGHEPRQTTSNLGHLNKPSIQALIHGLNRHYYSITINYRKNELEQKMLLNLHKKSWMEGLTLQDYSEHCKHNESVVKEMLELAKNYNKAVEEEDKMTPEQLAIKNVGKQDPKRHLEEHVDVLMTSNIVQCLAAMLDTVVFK
TPT1 inhibitor: blocks Candida albicans tRNA 2'-phosphotransferase; recombinant caTPT1, FP RNA substrate dephosphorylation; inhibition, % at 5 µM; 300,000 compounds, 0.81% hits; AID 1962;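 active = inhibition above the mean of all tested compounds plus 3 SD, set per screening campaign, cut at about 24% in these data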;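 also: plate controls were DMSO alone for no effect and ferristatin control at 100 nM for full effect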
CendR NRP1 mod: modulators of CendR peptide binding to human neuropilin-1; O14786; FAM-RPARPAR peptide binding to NRP-1, fluorescence polarization; inhibition, % at 25 µM; 360,000 compounds, 0.85% hits;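 active = inhibition or corrected inhibition above about 18%, plus a signal ratio from 0.5 to 1.5, limit read from the data, passing the limit was not always enough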
Fh CTSL1 inh: cathepsin L1 inhibition, PFM18AAP counter-screen. recombinant F. hepatica cathepsin L1, Z-Leu-Arg-MCA fluorescence. inhibition, % at 5.96 µM. 300,000 compounds, 0.49% hits. AID 1906;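 active = inhibition above the mean of all tested compounds plus 3 SD, set per screening campaign, cut at about 17% in these data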;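 also: 0% = plate median of test compound wells and 100% = 1 µM Z-Phe-Ala-diazomethylketone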
Starred values were filed as active, the others as inactive; · = not tested or not shown.

SMILES	HNF4A DNA FP	PHOSPHO1 block	Rpn11 block	TPT1 inhibitor	CendR NRP1 mod	Fh CTSL1 inh
O=C(O)c1ccc(NS(=O)(=O)c2cccc(S(=O)(=O)c3ccc(Cl)c(Cl)c3)c2)cc1	-1	6	6	0	2	1
COc1ccc(S[C@@H](CCN2CC[C@H](NC(=O)OCc3ccccc3)CCC2=O)c2ccccc2)cc1	2	·	1	·	4	·
O=C1c2ccccc2C(=O)c2c1ncn2-c1ccccc1	2	3	2	1	-4	0
C[C@@H]1CN([C@H](C)CO)C(=O)c2cc(NC(=O)Nc3ccc4c(c3)OCO4)ccc2O[C@H]1CN(C)Cc1ccncc1	4	·	-4	·	4	·
S=C1SCN(Cc2ccccn2)CN1Cc1ccco1	0	94*	-2	-2	-14	0
CC1OC(CC(=O)O)CC2=C1C(=O)c1c(O)cccc1C2=O (centres undefined)	-1	·	-14	·	35*	·
O=C(COc1ccc(S(=O)(=O)N2CCCC2)cc1)NCc1cccnc1	0	49	6	-2	10	1
O=[N+]([O-])c1cc2c(c(CSc3nnc(Nc4ccccc4)s3)c1)OCOC2	-3	100*	-16	-2	-1	5
CCC(=O)Nc1c2c(nn1-c1ccc(C)cc1C)CSC2	3	86*	1	-2	-13	1
O=C(Nc1c(Cl)cccc1Cl)Oc1cccc2cccnc12	1	·	51*	·	12	·
CCOC(=O)c1cnc(/N=C/N(C)C)s1	0	36	3	3	-1	3
O=C(/C=C/c1cccs1)N1CCOCC1	-3	-4	1	-1	-2	1
COC(=O)Cn1c(=NC(=O)C2COc3ccccc3O2)sc2cc(S(N)(=O)=O)ccc21 (centres undefined)	-4	-5	-1	-3	10	3
COc1ccc(-n2nc3c(c2NC(=O)CCl)CSC3)cc1	1	13	1	-1	-7	72*
Cc1ccsc1CN(C(=O)c1ccccc1)C1CCS(=O)(=O)C1 (centres undefined)	2	-26	-5	-4	22*	-4
O=C1c2ccccc2C(=O)c2[nH]c(=O)[nH]c21	-8	31	-5	-1	28*	31*
CC(NC(=O)c1c(O)c2ccccc2n(C)c1=O)c1ccccc1 (centres undefined)	-3	40	-3	-5	-6	5
Cc1cccc(N(Cc2cc3ccc(C)cc3[nH]c2=O)C(=O)c2ccco2)c1	2	70*	-1	2	-6	2
Cc1ccc(S(=O)(=O)Nc2ccccc2NS(=O)(=O)c2ccc(C)cc2)cc1	2	·	2	·	2	·
NNC(=O)c1oc2nc(-c3ccc(Cl)cc3)cc(-c3ccccc3)c2c1N	8	11	26	·	-8	·
N#C/C(=C\c1ccc(O)c(O)c1)C(=O)NCCc1ccccc1	-3	·	17	4	-62	2
Cc1cc([N+](=O)[O-])nn1CC(=O)NNC(=S)Nc1ccc(Cl)cc1	2	93*	2	-4	8	4
Cc1ccc(C(=O)ONc2ccc(N=NC(=O)c3ccccc3O)cc2)cc1	-20	69*	·	-4	21	-5
Cc1ccc(Nc2n[nH]c(=S)s2)cc1C	0	·	-8	·	10	·
O=C1CCCN1CCCNC(=S)Nc1ccc(Cl)cc1Cl	0	16	4	-1	40*	1
SMILES	HNF4A DNA FP	PHOSPHO1 block	Rpn11 block	TPT1 inhibitor	CendR NRP1 mod	Fh CTSL1 inh
Cc1ccc(NC(=O)c2ccc(OC(=O)c3cc4ccccc4o3)cc2)cc1	3	32	-13	-1	-5	-1
O=C(NC1CCCCC1)N1CCCCCCC1	1	-9	-1	-3	-8	18*
O=C(NC1CC1)c1ccc(S(=O)(=O)NCC2CCCCC2)cc1	-1	-10	-3	-2	-3	0
COc1ccc(CCN2CC(C(=O)N(C)C3CCOCC3)CCC2=O)cc1 (centres undefined)	2	12	-6	0	12	-2
O=C(c1cccc(F)c1)N1CCC2(CC1)NCCc1[nH]cnc12	-3	13	1	2	6	-3
Cc1nc2c(ccc3nc(NC(=O)C4CC4)sc32)s1	1	62*	-3	-1	-5	-2
CC(C)(C)c1csc(NC(=O)C2=COCCO2)n1	2	·	-10	2	8	2
COc1cccc(-c2nc(CS(=O)(=O)CC(=O)NCCCN3CC(C)CC(C)C3)c(C)o2)c1 (centres undefined)	0	60	3	-3	-4	19*
Cc1ccc(-n2ccnc(SCC(=O)NC3CCCCC3)c2=O)cc1F	-2	·	-5	-1	-6	25*
Cc1ccc(CNS(=O)(=O)c2ccc(F)c(F)c2)n1C	-1	19	-6	-4	0	24*
C=CCn1c(SCC(=O)N(C)C2CCS(=O)(=O)C2)nnc1-c1ccccc1 (centres undefined)	-1	·	5	1	-2	1
COc1ccccc1C(=O)Nc1ccc(NC(=O)C2CCCCC2)nc1	-2	19	-1	-1	0	-1
N#CCCN1CCNCC1	-2	8	-3	-4	34*	7
CN(C)S(=O)(=O)c1ccc(C(=O)NCC2(N3CCCCC3)CCCCC2)cc1	1	16	-2	1	-11	1
C[C@H](CO)N1C[C@H](C)[C@@H](CN(C)Cc2cccc(C(F)(F)F)c2)OCc2cnnn2CCCC1=O	3	·	0	·	-3	·
CN1CCc2cccc3c2C1Cc1ccc(O)c(O)c1-3 (centres undefined)	4	25	-3	-4	2	-2
N[C@@H](Cc1ccccc1)c1nnc(SCc2ccccc2Cl)o1	0	10	4	-4	-13	13
Cc1cc(C(=O)CSc2nc3ccccc3[nH]2)c(C)n1CC1CCCO1 (centres undefined)	-2	34	3	-4	7	2
COc1ccccc1-c1n[nH]c(=S)n1-c1ccccc1	-2	89*	1	-2	8	2
COCCN1C(=O)/C(=C2/C(=O)N(CC(=O)Nc3ccccc3Cl)c3ccccc32)SC1=S	5	-13	2	0	28*	-2
O=C(NCc1ccc2c(c1)OCO2)C1CCCN1S(=O)(=O)c1ccc(Cl)cc1 (centres undefined)	-3	49	-4	-1	6	2
O=C(c1ccccc1)N(c1ccccc1)c1ccccc1O	4	·	-1	·	-4	·
COCCNC(=S)Nc1ccc(Cl)c(Cl)c1	2	64*	1	-3	13	-1
Cc1ccc(C)c(OC(=O)c2cccnc2)c1	-1	-16	-4	2	8	-1
CC(C)C1=C2CCCCC2NC(=O)N1 (centres undefined)	-11	19	-38	-1	28*	0
